This is an account of results in ChEMBL document CHEMBL1201862, “PubChem BioAssay data set” (2004).

Out of some 400,000 compounds screened, about 2,100 (0.53%) were called active. Another 14% or so got no clear call; they are omitted. How the calls were made is not given here. The sample as a whole holds a higher share of actives than the screen did.

In the test the target is Ataxin-2 (Homo sapiens) (UniProt Q99700). Put plainly: qHTS for Inhibitors of ATXN expression. In kind it is functional.
Chain of Ataxin-2 (Homo sapiens) (Q99700 whole entry): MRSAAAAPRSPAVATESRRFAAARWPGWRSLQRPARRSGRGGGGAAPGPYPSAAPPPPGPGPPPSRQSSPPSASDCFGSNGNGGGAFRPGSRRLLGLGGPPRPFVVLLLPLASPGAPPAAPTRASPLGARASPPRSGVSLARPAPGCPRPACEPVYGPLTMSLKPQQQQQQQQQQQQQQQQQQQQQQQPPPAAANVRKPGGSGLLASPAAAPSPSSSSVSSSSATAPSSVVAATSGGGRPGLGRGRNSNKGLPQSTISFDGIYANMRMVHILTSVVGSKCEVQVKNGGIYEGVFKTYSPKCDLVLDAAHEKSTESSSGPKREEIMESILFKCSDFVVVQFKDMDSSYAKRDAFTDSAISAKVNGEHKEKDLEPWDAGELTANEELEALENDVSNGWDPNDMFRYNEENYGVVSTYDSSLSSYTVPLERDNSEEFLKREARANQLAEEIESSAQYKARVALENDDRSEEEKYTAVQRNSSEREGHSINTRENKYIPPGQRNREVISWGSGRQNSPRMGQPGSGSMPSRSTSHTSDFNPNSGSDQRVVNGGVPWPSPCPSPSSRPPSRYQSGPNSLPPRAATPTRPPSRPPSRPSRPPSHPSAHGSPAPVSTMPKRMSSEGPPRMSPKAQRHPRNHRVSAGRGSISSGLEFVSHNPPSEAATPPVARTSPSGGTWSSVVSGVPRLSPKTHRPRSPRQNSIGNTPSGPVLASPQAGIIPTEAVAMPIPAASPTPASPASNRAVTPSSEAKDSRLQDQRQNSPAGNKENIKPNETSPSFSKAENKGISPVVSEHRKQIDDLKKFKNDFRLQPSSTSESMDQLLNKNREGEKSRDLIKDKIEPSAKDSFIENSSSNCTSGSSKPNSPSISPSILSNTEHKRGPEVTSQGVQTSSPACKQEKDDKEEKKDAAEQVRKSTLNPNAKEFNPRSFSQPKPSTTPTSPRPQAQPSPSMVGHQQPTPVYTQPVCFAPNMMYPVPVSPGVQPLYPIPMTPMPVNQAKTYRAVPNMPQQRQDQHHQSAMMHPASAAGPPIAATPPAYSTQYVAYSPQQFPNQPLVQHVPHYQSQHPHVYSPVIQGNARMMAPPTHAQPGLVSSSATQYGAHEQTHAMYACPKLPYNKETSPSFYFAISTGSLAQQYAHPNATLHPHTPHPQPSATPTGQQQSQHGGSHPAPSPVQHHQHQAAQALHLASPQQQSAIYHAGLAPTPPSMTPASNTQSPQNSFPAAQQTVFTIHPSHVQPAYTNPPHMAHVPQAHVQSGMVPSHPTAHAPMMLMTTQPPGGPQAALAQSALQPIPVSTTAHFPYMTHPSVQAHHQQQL
For `COc1ccccc1CC(=O)NC(=O)c1ccccc1O`, the Potency entry was “inactive”. As to `CCOC(=O)c1cc2c(=O)n3ccccc3nc2n(CC2CCCO2)/c1=N\C(=O)c1ccccc1OCC` (stereo not given), the Potency result was “inactive”. `COc1cc(CC(=O)OCC(=O)N2CCCCC2C)cc(OC)c1OC` (stereo not given): the Potency result was “inactive”.

Turning to `N#C/C(=C\c1ccc(N2CCCCC2)o1)C(=O)Nc1cccc(Br)c1`, the Potency result was “inactive”. For `Cc1nnc(N2CCCC(C(=O)Nc3cc(F)ccc3F)C2)c2nn(-c3ccccc3)c(C)c12` (stereo not given) the value was 35.5 µM (active).

For the compound `FC(F)(F)c1cc(CO[C@@H]2CCCN[C@@H]2c2ccccc2)cc(C(F)(F)F)c1`, the Potency was 35.5 µM (active).

As for `COc1ccc2nc(-c3ccccc3)cc(C(=O)OCC(=O)N3CC(C)OC(C)C3)c2c1` (stereo not given), the Potency result is “inactive”. For `COc1ccc(OC(F)(F)F)cc1CC1(C)C(=O)Nc2ccc(-c3ccsc3)cc21` (stereo not given), the Potency is 39.8 µM (active). For `O=C(COc1ccccc1C(=O)NCc1ccncc1)Nc1ccc(Br)cc1` the value was “inactive”; for `CCOC(=O)c1c(N)n(-c2ccc(CC)cc2)c2nc3ccccc3nc12`, “inactive”. Next, `NC(=O)c1sc2nc(-c3ccccc3)c3c(c2c1N)CCCC3`: “inactive”. For `CC(C)C[C@H](NC(=O)c1[nH]cnc1C(=O)Nc1ccc(CNC(=O)OC(C)(C)C)cc1)C(=O)OC(C)(C)C` the value was 28.2 µM (active); for `O=C(Nc1cccc(Br)c1)C1CCCC1`, “inactive”. For `COc1ccc(-c2c(C)c3ccc(O)c(CN4CCN(C)CC4)c3oc2=O)cc1OC`, the Potency result is “inactive”. For `CC1Nc2nc(N(C)C)nc(O)c2NC1C` (stereo not given) the value was “inactive”; for `NC(=O)c1nsc(C(=O)N(c2ccccc2)C(C(=O)NCC2CCCO2)c2ccc3ncccc3c2)c1N` (stereo not given), “inactive”. Turning to `Cc1cc(S(=O)(=O)NC2CC(C)(C)NC(C)(C)C2)c(Cl)cc1Cl`, the Potency result is “inactive”. For `COc1ccc2sc(-c3ccc(N(C)C)cc3)c(C#CCO)c2c1` the value was “inactive”; for `CC(=O)Nc1cccc(-c2csc(Nc3cc(C)ccn3)n2)c1`, 25.1 µM (active); for `OC(c1cccc(Cl)c1)c1nc(-c2ccc(Oc3ccccc3)cc2)c[nH]1` (stereo not given), 39.8 µM (active). Next, `Oc1ccccc1C=NN=Cc1c(O)ccc2ccccc12`: “inactive”. In the case of `CCN(CC)CCNC(=O)C(Cl)=C1C(Cl)=C(Cl)C(Cl)=C1Cl`, the Potency is 44.7 µM (active). As to `CCCCc1c(-c2cccc(Cl)c2)ncn1CCc1ccccc1OC`, the Potency was 31.6 µM (active). On to `Cc1ccc(C(=O)OCn2ncc(Cl)c(Cl)c2=O)cc1`, for which the Potency is 20 µM (active). For `COc1ccc(C(=O)/C=C/c2cn(CC(O)CN3CCc4ccccc43)c3ccccc23)cc1` (stereo not given) the value was “inactive”; for `O=C1/C(=C\Nn2cnnc2)c2ccccc2C(=O)N1c1ccccc1F`, “inactive”. Consider `Cc1ccc2nc(C3CCCCC3)c(Cc3cccc(Cl)c3)n2c1`, for which the Potency was 39.8 µM (active). For `Cc1nc(CS(=O)(=O)c2ccccn2)sc1C(=O)NNC(=O)c1ccccc1` the value was “inactive”; for `CCOC(=O)c1c(C)n(O)c2ccc(Cl)cc2c1=O`, “inactive”.

As to `Cc1cc(C)n(-c2ccc(C(=O)N3CCC(CO)(Cc4ccccc4)CC3)cc2)n1`, the Potency result is “inactive”. For `CCOCCCn1c(=N)c(C(N)=S)cc2c(=O)n3cccc(C)c3nc21` the value was “inactive”; for `O=C(CSc1nnc(-c2ccccc2F)n1C1CC1)Nc1ccc2[nH]c(O)nc2c1`, “inactive”; for `CCOc1cc(C(=O)O)ccc1OCCOc1ccccc1`, “inactive”. Next, `O=C(CN(Cc1ccc(F)cc1)C(=O)CCC(=O)Nc1nccs1)NCc1ccccc1`: “inactive”; `COc1ccc(-c2cc3ccc(O)c(CN4CCOCC4)c3oc2=O)cc1OC`: “inactive”. Next, `COc1cc(C(=O)NCCNc2nc3ccc(C)cc3cc2C#N)cc(OC)c1OC`: “inactive”; `CCCCCCn1c(=O)n2n(c1=O)[C@@H]1CN(S(=O)(=O)c3ccc(C)cc3)C[C@]1(O)[C@@H](OC(=O)NCC1CCCCC1)C2`: 31.6 µM (active). With `O=S(=O)(O)c1ccc(N2N=C(c3ccccc3)CC2c2ccccc2)cc1` (stereo not given), the Potency result is “inactive”. Next, `O=C(CCl)Nc1ccc(Oc2cnc3ccccc3n2)cc1`: 20 µM (active); `Cc1nc(=O)c(-c2ccccc2)c(C)n1-c1ccccc1Cl`: “inactive”; `O=C(NCCO)c1ccc2nc(Cc3cccc(Cl)c3)oc2c1`: “inactive”. Next, `COc1ccc(-c2nnc(C3CCN(S(=O)(=O)c4ccccc4)CC3)o2)cc1`: 26.7 µM (active); `COc1ccc2cc(-c3nc4ccc(C(=O)O)cc4[nH]3)c(=O)oc2c1`: “inactive”; `Cn1c(/C=C(\C#N)C(N)=S)ccc1-c1ccc(Br)cc1`: 11.2 µM (active).

As to `O=C(NCC1CCCO1)c1nn2c(C(F)(F)F)cc(-c3cccs3)nc2c1Br` (stereo not given), the Potency entry is “inactive”. For `CCCCNc1c(-c2ccc(SC3CCCCC3)cc2)nc2cnccn12` the value was “inactive”. Regarding `CCCCCCSc1cc(-c2nc3cc(C)ccn3c2NCCCC)ccc1OC`, the Potency is 35.5 µM (active).

In the case of `COCC(C)OC(=O)c1c(N)n(CC(C)C)c2nc3ccccc3nc12` (stereo not given), the Potency entry was “inactive”. For `Cc1nn(Cc2ccccc2)c(C)c1C(=O)N1CCN(S(=O)(=O)/C=C/c2ccccc2)CC1` the value was “inactive”; for `[O-][n+]1c(-c2ccccc2)c(O)nc2ccccc21`, “inactive”; for `CC(=O)/N=c1\c(C#N)cc2c(=O)n3cccc(C)c3nc2n1Cc1ccco1`, “inactive”. Next, `CCc1ccc(S(=O)(=O)ON2C(=O)c3ccccc3C2=O)cc1`: 23.8 µM (active); `O=C(COC(=O)/C=C/c1ccc(Br)o1)NC1CCCCC1`: “inactive”. Next, `COc1cc(/C=C(/C#N)C(=O)NCCCc2ccccc2)ccc1OCC(=O)O`: “inactive”; `COc1ccc2c(Cl)c(C(=O)NN3CCN(C)CC3)sc2c1`: “inactive”; `Cc1ccc2c(c1)-c1c(cnn1CC(=O)N(Cc1ccco1)C1CCCCC1)CO2`: 37.7 µM (active). Regarding `NC(=O)c1ccsc1NC(=O)Cc1ccc([N+](=O)[O-])cc1`, the Potency entry is “inactive”.

As to `CN1CCc2c(sc3c2C(=O)NC(c2ccc(-c4cccc(Cl)c4)o2)N3)C1` (stereo not given), the Potency entry was “inactive”.

As to `CC(=O)Nc1ccc(-c2ccnc(-c3ccc(NC(C)=O)cc3)n2)cc1`, the Potency entry is “inactive”.

Consider `Cc1cccc(-c2nnc(SCc3cc(=O)c4c(C)cc(C)cc4[nH]3)[nH]2)c1`, for which the Potency was 39.8 µM (active). With `CCc1cc2c(COC(=O)c3cccc(S(C)(=O)=O)c3)cc(=O)oc2cc1O`, the Potency result was “inactive”. Next, `c1ccc2c3c(c(CN4CCCC4)cc2c1)COC3`: “inactive”.

Consider `COc1cccc(C(=O)Oc2ccc3ccc(=O)oc3c2)c1`, for which the Potency entry was “inactive”. In the case of `COCCn1c(N)c(C#N)c2nc3ccccc3nc21`, the Potency entry was “inactive”.

`O=C1C(=O)c2ccccc2C(O)=C1CCCCl`: the Potency was 25.1 µM (active).
